Assay outcomes deposited in PubChem BioAssay by National Center for Advancing Translational Sciences (NCATS).
Sampled rows, rich in hits. Any-hit rate of the full collection: about 1.7%.
PTHR1 agonist = PTHR1 (human) receptor agonism. Q03431. HEK293 GP2 PTHR1 cells, GloSensor cAMP luminescence, 1 h. Potency, µM (doses to about 115 µM), hits mostly activators. hit rate 0.075% among 410,000. AID 743266; also: nearly all actives have a fitted effect of over 55% in size
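HEK-293-derived GP2 cells expressing PTHR1 and a GloSensor cAMP reporter, 3,000/well, plated overnight, given luciferin plus IBMX (each 0.5 mM as added) for 1 h at 37 °C, then compound for 1 h at 37 °C. Luminescence was read after 15 min at room temperature.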
HEK293 tox = cytotoxicity counter-screen for GLP-1 receptor inverse agonists | HEK293 cAMP-luciferase reporter cells, luminescence, 24 h | Potency, µM (doses to about 38.3 µM), actives largely listed as inhibitors | hit rate 0.13% among 410,000 | AID 624418;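 also: loss of luciferase light is scored as toxicity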
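Step one: seed cells (200 cells/uL, DMEM with 10% Nu serum, 1% pen-strep). Step two: 12-hour incubation at 37 deg C. Step three: pin 23 nL compound, incubate 24 hr. Step four: add luciferase reagent, read luminescence 12 min later.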
GLP1R ag = activates the human GLP-1 receptor. P43220. HEK293 GLP-1R CRE-luciferase, luminescence, 4-6 h; cells express a hypersensitive GLP-1R form. Potency, µM (top dose mostly 45.6 µM), most hits filed as activators. hit rate 0.007% among 380,000. AID 624172
Target sequence (P43220 whole entry, looked up): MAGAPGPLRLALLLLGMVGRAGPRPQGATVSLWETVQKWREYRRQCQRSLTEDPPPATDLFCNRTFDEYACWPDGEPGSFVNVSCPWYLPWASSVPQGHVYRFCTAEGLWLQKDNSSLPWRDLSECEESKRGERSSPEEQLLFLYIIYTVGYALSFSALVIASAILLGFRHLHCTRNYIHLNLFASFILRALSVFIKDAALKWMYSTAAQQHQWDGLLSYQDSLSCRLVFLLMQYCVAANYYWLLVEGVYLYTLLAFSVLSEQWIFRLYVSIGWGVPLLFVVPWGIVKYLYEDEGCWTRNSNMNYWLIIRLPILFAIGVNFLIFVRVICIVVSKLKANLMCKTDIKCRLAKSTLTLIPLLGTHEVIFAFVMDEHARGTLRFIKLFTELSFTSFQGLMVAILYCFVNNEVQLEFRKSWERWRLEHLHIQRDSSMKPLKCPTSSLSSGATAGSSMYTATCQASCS
GLP-1R inv ag = GLP-1 receptor (human) inverse agonism; hit rate 1.6% among 410,000; P43220; Potency, µM (series often up to 38.3 µM), usual class: inhibitors; AID 624417; HEK293 GLP-1R CRE-luciferase, luminescence, 24 h; GLP-1R form is constitutively active; also: nearly all actives have a fitted effect of over 55% in size
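Constitutively active GLP-1R drives a cAMP-responsive luciferase in stably transfected HEK293 cells; test compounds are added after overnight (12 h) attachment and left 24 hr, and signal loss in luminescence marks inhibition.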
Each line names hits and unclear results; the compound was inactive in the other large screens; ! = repeats disagree. Calls follow the shape of the dose curve; as a rule, active = well fitted curve in the direction sought with a large enough effect; inconclusive = small, poorly fitted or top-dose-only effect, or another doubt; inactive = no such curve, though single readings can be large; an effect the other way counts as inactive or inconclusive.

COc1ccc(Nc2cc(C)c3c(O)cccc3n2)cc1	GLP-1R inv ag 13µM
Cc1ccc(C)c(CN2C(=O)c3ccccc3S(=O)c3ccc(C(=O)N4CCN(c5ccccn5)CC4)cc32)c1 (stereo unspecified)	GLP-1R inv ag 2.24µM
COc1ccc(-n2nc3cc(C)c(NC(=O)COc4cccc(C)c4)cc3n2)cc1	none (no result: GLP1R ag)
COc1cccc(CN2CCCN(CC(=O)Nc3ccc4c(c3)OCCO4)S2(=O)=O)c1	none (no result: GLP1R ag)
CCOc1ccc(/C=N/Nc2nc(C)cs2)c(O)c1	HEK293 tox 3.2µM, GLP-1R inv ag 4µM
CN1CCN(c2ccc(NC(=O)CSc3nnnn3-c3ccccc3Cl)cc2)CC1	PTHR1 agonist inconclusive, GLP-1R inv ag 5µM
CCOc1ccc(C(=O)C(C)OC(=O)C2CCN(c3ccc(C(F)(F)F)cn3)CC2)cc1 (stereo unspecified)	GLP-1R inv ag 8.9µM
CCC(C)Oc1cc(-c2ccnc(Nc3cccc(Cl)c3)n2)ccn1 (stereo unspecified)	GLP-1R inv ag 11µM
O=C1N/C(=N\N=C\c2ccco2)SC1Cc1ccccc1[N+](=O)[O-] (stereo unspecified)	HEK293 tox 3.98µM, GLP-1R inv ag 7.08µM
O=C(C1CC12CCCC2)N1CCC(CO)(Cc2ccccc2Cl)CC1 (stereo unspecified)	GLP-1R inv ag 10µM
COc1ccc(NC(=O)CSc2nc(-c3cccs3)cc(C(F)(F)F)n2)c(OC)c1	none
Cc1ccc(C(=O)OCC(=O)Nc2ccccc2C(F)(F)F)cc1S(=O)(=O)N1CCCCC1	GLP-1R inv ag 10µM
COC(=O)C1=C/C=C\CN(C(c2ccccc2)c2ccccc2)/C=C\1C(=O)OC	GLP-1R inv ag 10µM
Cc1ccccc1N=C(NOCc1ccccc1)c1nonc1N	GLP-1R inv ag 10µM
CCOC(=O)Cn1c(=N)n(Cc2ccc(C(C)(C)C)cc2)c2ccccc21	GLP-1R inv ag inconclusive (no result: GLP1R ag)
Cc1ccc(C)c(CSc2cn(CCNC(=O)c3ccccc3F)c3ccccc23)c1	GLP-1R inv ag inconclusive
Cc1ccc([C@H]2C[C@@H](n3cc(-c4ccc(F)cc4)nn3)[C@H](O)CN2CC2CCCCC2)cc1	none
Cc1cc(Br)cn2c(Cc3cccc(Cl)c3)c(-c3cccc(Cl)c3)nc12	GLP-1R inv ag 10µM
Cc1ccc(NC(=O)c2ccc3c(c2)NC(=O)c2ccccc2S3)c(Cl)c1	GLP-1R inv ag inconclusive (no result: GLP1R ag)
CCNC(=O)[C@@H]1CCCN1C(=O)[C@H](CCCN=C(N)N)NC(=O)[C@H](CC(C)C)NC(=O)[C@@H](Cc1c[nH]c2ccccc12)NC(=O)[C@H](Cc1ccc(O)cc1)NC(=O)[C@H](CO)NC(=O)[C@H](Cc1c[nH]c2ccccc12)NC(=O)[C@H](Cc1cnc[nH]1)NC(=O)[C@@H]1CCC(=O)N1	none (no result: PTHR1 agonist, HEK293 tox, GLP-1R inv ag)
Cc1ccc(NC(=O)C2CCCN2S(=O)(=O)c2cccc3nsnc23)c(Br)c1 (stereo unspecified)	none (no result: GLP1R ag)
O=C1CC(N(CCc2ccccc2)C(=S)Nc2cc(Cl)ccc2Cl)C(=O)N1c1c(Cl)cccc1Cl (stereo unspecified)	GLP-1R inv ag 4.5µM
CCn1c(=O)cc(OCC(=O)N2CCN(c3ccc(OC)cc3)CC2)c2ccccc21	none
COC(=O)c1ccccc1NC(=O)CSc1nc2ccccc2nc1Cc1ccccc1OC	none
CCN(CC)CC#CCC(O)(c1ccccc1)c1ccccc1	GLP-1R inv ag inconclusive
Cc1ccc(-c2csc(N3CCC[C@@H]3C(=O)NCCn3c(-c4ccncc4)nc4ccccc43)n2)cc1	GLP-1R inv ag 13µM
CC1CN(C(=O)Nc2ccc(C(=O)NCc3ccccc3F)cc2)c2ccccc2S1 (stereo unspecified)	none (no result: GLP1R ag)
CCOC(=O)c1ccc(CN(Cc2ccc(Cl)cc2Cl)S(=O)(=O)c2cccc(Cl)c2)cc1	none (no result: GLP1R ag)
CCOc1ccc(C2C(C(=O)Nc3ccccc3)=C(C)Nc3nc(-c4ccccc4Cl)nn32)cc1OC (stereo unspecified)	none (no result: GLP1R ag)
COc1cc(Cn2c3ccc(NC(=O)CCc4ccccc4)cc3c(=O)n2C)ccc1F	HEK293 tox inconclusive, GLP-1R inv ag 2.2µM
CN(CC(=O)Nc1ccc(Cl)cc1)c1ccc(S(=O)(=O)N2CCCCC2)cc1[N+](=O)[O-]	GLP-1R inv ag 10µM
O=C(Cn1ncc2c3ccccc3n(Cc3cccc(Cl)c3)c2c1=O)NCCC1=CCCCC1	none (no result: GLP1R ag)
Cc1ccc(OCC(O)CNC2CCCC2)c(C)c1 (stereo unspecified)	GLP-1R inv ag inconclusive
O=C1CC(N(CCc2ccccc2)C(=S)Nc2ccccc2)C(=O)N1c1ccccc1 (stereo unspecified)	GLP-1R inv ag inconclusive
CCOC(=O)c1cccc(NC(=O)CCc2c(C)nn(-c3ccc(N4CCCCC4)nn3)c2C)c1	GLP-1R inv ag inconclusive (no result: GLP1R ag)
CCN1C(=O)c2ccccc2S(=O)c2ccc(C(=O)N3CCN(c4cc(Cl)ccc4C)CC3)cc21 (stereo unspecified)	GLP-1R inv ag inconclusive
CCc1ccc(-n2nc(CO)c(C(=O)NC)n2)cc1	none (no result: GLP1R ag)
CC1CC2C3CCC4=CC(=O)C=CC4(C)[C@@]3(F)C(O)CC2(C)[C@@]1(O)C(=O)CCl (stereo partly specified)	none (no result: PTHR1 agonist, HEK293 tox, GLP-1R inv ag)
OCC1(Cc2ccccc2)CCN(Cc2cnc(-c3cccc4ccccc34)nc2)CC1	GLP-1R inv ag 8.9µM
CCCCCCSC1=C(C#N)C(c2ccc(O)cc2)CC(=O)N1 (stereo unspecified)	GLP1R ag inconclusive, GLP-1R inv ag 5µM
CCc1nn(CC(=O)NC2CC2)c(=O)c2cc3ccccc3n12	none (no result: GLP1R ag)
CCOc1cc(CNCc2ccncc2)cc(Br)c1OCc1ccccc1F	GLP-1R inv ag 11µM
CCOc1ccc(C(c2c(O)cc(C)n(Cc3ccco3)c2=O)N2CCN(C)CC2)cc1 (stereo unspecified)	none (no result: GLP1R ag)
c1ccc(Oc2nc(Oc3ccccc3)nc(N3CCOCC3)n2)cc1	GLP-1R inv ag 7.94µM
Fc1ccc(CNc2nc(-c3ccccc3)cc(C(F)(F)F)n2)cc1	GLP-1R inv ag inconclusive
O=C(CCCc1ccccc1)Nc1cccc(C(=O)O)c1	GLP-1R inv ag 2µM
O=C(OCC(=O)C12CC3CC(CC(C3)C1)C2)c1ccc(O)cc1O	HEK293 tox inconclusive, GLP-1R inv ag 11.2µM
Cc1cccc(NC(=O)CSc2nc3c(oc4ccccc43)c(=O)n2C(C)C)c1	GLP-1R inv ag inconclusive (no result: GLP1R ag)
CC(C)c1ccc(CN(Cc2ccco2)c2cnc(S(C)(=O)=O)nc2C(=O)Nc2ccccc2)cc1	GLP-1R inv ag 5µM (no result: GLP1R ag)
CCN1CCc2c(sc(NC(=O)c3ccc(S(=O)(=O)N4CCCC(C)C4)cc3)c2C(=O)OC)C1 (stereo unspecified)	GLP-1R inv ag inconclusive
Nc1ccc(-c2nc3cc(N)ccc3s2)cc1	GLP-1R inv ag inconclusive
CCOC(=O)c1ccc2c(c1)N(CC(=O)N(C)c1ccccc1)C(=O)c1ccccc1S2	none
c1ccc(-c2cc3ccccc3nc2N2CCCC2)cc1	GLP-1R inv ag 2.5µM
Cc1ccccc1C(=O)N1CCN(c2ccc(NC(=O)CSc3ccc(Cl)cc3)cc2)CC1	GLP-1R inv ag 7.1µM
CCN(CC)S(=O)(=O)c1cccc(C(=O)N[C@H](C(=O)NCc2ccc(Cl)cc2)C(C)C)c1	GLP-1R inv ag 13µM
Cn1cc(CN2CCCCC2CO)c(-c2ccc(Oc3ccccc3)cc2)n1 (stereo unspecified)	GLP-1R inv ag 10µM
